This passage reports Potency results from PubChem BioAssay AID1347075 (National Center for Advancing Translational Sciences (NCATS), 2019).

The whole screen tested about 400,000 compounds, of which about 5,500 (1.4%) were called active. Where a call stands in place of a potency, no number is given. Roughly 9% stayed inconclusive and do not appear here. The call rests on the fitted dose curve; in most records, active means well fitted cell-killing curve with a large enough effect; inconclusive means small, poorly fitted or top-dose-only effect, or effect the other way; inactive means flat fitted curve, though single readings scatter. This excerpt belongs to a sample that is enriched for actives.
Potency means the concentration at half of the fitted maximal effect.

This test in a line: qHTS assay for MDR1-selective chemotherapeutics: Primary screen using the parental adenocarcinoma cell KB-3-1. Further: nearly all actives have a fitted effect of over 60% in size. Conditions: KB-3-1 viability, CellTiter-Glo ATP luminescence, 72 h; series mostly up to 46.1 µM. In outline: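 72 h, 37 °C compound treatment of KB-3-1 parental cells; CellTiter-Glo added, 10 min, luminescence read. Data corrected against DMSO-only plates and normalized before curve fitting.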
In general terms: Quantitative high-throughput screening tests each substance at several concentrations.
As to `C/C(=N\N)c1c(-c2ccccc2)c2cc(Br)ccc2[nH]c1=O`, the Potency entry is “inactive”. As to `[O-][n+]1ccc(OCc2ccccc2)cc1`, the Potency entry was “inactive”. In the case of `Cn1c(=O)c2c(nc(NCCc3ccccc3)n2Cc2ccccc2Br)n(C)c1=O`, the Potency entry was “inactive”. To `CCOc1cc(/C=C(\C#N)c2nc(-c3cccs3)c(NC(C)=O)s2)ccc1O` belongs 8.2 µM (active).

As for `COc1cccc(OCC(=O)NNC(=O)c2cnccn2)c1`, the Potency entry was “inactive”. In the case of `COc1ccccc1N1CC(C(=O)Nc2ccc(S(=O)(=O)N3CCOCC3)cc2)CC1=O` (stereo unspecified), the Potency entry is “inactive”. Turning to `Cc1nn(-c2ccccc2)c(Cl)c1/C=N/NC(=O)c1nn(C)cc1[N+](=O)[O-]`, the Potency was 18.4 µM (active). Consider `COc1ccccc1NC(=O)c1cc(C2CC2)nc2c1c(C)nn2-c1ccc(C)cc1`, for which the Potency entry was “inactive”. As to `CCC(=O)N1CCc2cc(CNC(=O)Nc3ccccc3Cl)ccc21`, the Potency entry was “inactive”. Turning to `Cc1ccccc1C(=O)Nc1sc2c(c1C(=O)N1CCC(C)CC1)CCCC2`, the Potency entry is “inactive”. Turning to `COc1ccccc1N1CCN(C(=O)C2CCN(S(=O)(=O)c3c(C)noc3/C=C/c3ccc(C)cc3)CC2)CC1`, the Potency result was “inactive”. Take `COc1ccc(OC)c(CNC(=O)Cn2nc(C)c3c(C)n(-c4ccccc4)nc3c2=O)c1`: the Potency result was “inactive”.

Consider `CCn1c(/C=C/Nc2ccccc2)[n+](CC)c2ccc(C(=O)OCC(F)(F)F)cc21`, for which the Potency is 18.4 µM (active). For the compound `CC(=O)c1ccc(NC(=O)C2CCN(S(=O)(=O)c3c(C)noc3/C=C/c3ccc(C)cc3)CC2)cc1`, the Potency entry was “inactive”. As for `CCOc1ccc(C(=O)c2cn(Cc3ccccc3OC)c3ccc(F)cc3c2=O)cc1`, the Potency entry was “inactive”. To `Cc1ccc(-c2ccc(CN3C(C)C(=O)N(Cc4cn(CCC5OCCCO5)nn4)CCS3(=O)=O)cc2)cc1` (stereo unspecified) belongs “inactive”; to `CCN(CC)S(=O)(=O)c1ccc2c(c1)c(=O)c(C(=O)N1CCN(c3cccc(Cl)c3)CC1)cn2C`, “inactive”. Consider `O=C(Nc1ccc2ccccc2c1)Nc1nnc(-c2ccc(O)cc2)s1`, for which the Potency result was “inactive”. With `Cc1ccc(C(=O)C[n+]2cc(-c3ccccc3)n3c2CCCCC3)cc1`, the Potency was 8.2 µM (active). For the compound `Cc1cc(-c2ccc(C)c(S(=O)(=O)N3c4ccccc4CC3C)c2)on1` (stereo unspecified), the Potency is 14.6 µM (active). For `CCOC(=O)c1ccc2c(c1)nc(C)n2CC`, the Potency result is “inactive”. `CN(C)c1ccc(CSc2ccccc2)cc1`: the Potency result is “inactive”. With `COc1ccc(-c2cc(NC=O)c3ncc(-c4cc(OC)c(OC)c(OC)c4)n3c2)c(OC)c1`, the Potency was 1.3 µM (active). For `CCc1ccccc1NC(=O)Cc1ccc(NC(=O)N2CCCCc3ccccc32)cc1`, the Potency result was “inactive”.

With `Cc1nnc2n1N=C(c1ccc3c(c1)NC(=O)CO3)CS2`, the Potency result is “inactive”. `COc1ccc(NC(=O)CN2CCCN(Cc3ccccc3)S2(=O)=O)cc1`: the Potency result is “inactive”.

As for `COc1cccc(C(=O)NCCS(=O)(=O)NCC2CCCO2)c1` (stereo unspecified), the Potency result was “inactive”.

With `Cc1ccc(C(=O)N/C(=C/c2ccc(-c3cccc([N+](=O)[O-])c3)o2)C(=O)NCCCN(C)C)cc1`, the Potency entry is “inactive”. As to `OC(Cc1ccc2ccccc2n1)c1ccc(Cl)c(Cl)c1` (stereo unspecified), the Potency result is “inactive”. Consider `Cc1ccc(C(=O)Cn2cccn2)cc1`, for which the Potency result is “inactive”. For `CCc1ccccc1NC(=O)CSc1nc(C)c(C(=O)Nc2ccccc2)c(-c2ccc(Cl)cc2)c1C#N`, the Potency entry is “inactive”. With `Cc1cc(C(=O)OCC(=O)NCc2ccco2)c(C)n1-c1ccccc1`, the Potency is 4.61 µM (active). On to `O=C(Nc1ccc2c(c1)CCC2)c1cccc(S(=O)(=O)N2CCN(c3ccc(F)cc3)CC2)c1`, for which the Potency entry is “inactive”. With `COc1ccccc1N1CCN(C(=O)c2cc(=O)c3cc(C)ccc3o2)CC1`, the Potency is 13 µM (active). Take `COc1ccccc1CC1(C)C(=O)Nc2ccc(OC(F)(F)F)cc21` (stereo unspecified): the Potency result was “inactive”. As to `O=[n+]1c2c(n([O-])c3cc(Br)ccc31)CCC2`, the Potency entry was “inactive”.

For `Cc1[nH]c2ccccc2c1C(=O)C(=O)N(C)c1ccccc1`, the Potency entry is “inactive”.

For the compound `Cn1nc(-c2ccccc2)c(CO)c1Sc1ccccc1`, the Potency entry is “inactive”. `COc1ccc(CNC(=O)c2cc3c(=O)[nH]c4ccc(C)cc4c3s2)c(OC)c1`: the Potency entry was “inactive”. Next, `COc1ccc(Cl)cc1NC(=O)C1CC(=O)N(c2ccc(F)cc2)C1` (stereo unspecified): “inactive”; `O=C(Cc1cccs1)N1CCCC(c2nc(-c3ccc(S(=O)(=O)N4CCCC4)cc3)no2)C1` (stereo unspecified): “inactive”; `CCOc1ccc(CC(=O)NCCc2csc3nc(-c4ccccc4F)nn23)cc1`: “inactive”. As to `Cc1ccccc1OCCSc1nc2ccc(NC(=O)c3ccco3)cc2s1`, the Potency result was “inactive”. In the case of `CCOC(=O)c1nnn(CC(=O)NC(=O)Nc2ccccc2F)c1C(=O)OCC`, the Potency result was “inactive”. As to `CCC(C(=O)Nc1cc(OC)ccc1OC)n1c(=O)c(C(F)(F)F)nc2ccccc21` (stereo unspecified), the Potency result was “inactive”. On to `COCCn1c(CCC(=O)Nc2cc(C)ccc2C)nc2cccnc21`, for which the Potency result is “inactive”.

Regarding `COC(=O)c1cc(NC(=O)CCc2c(C)nc3c4c(C)cc(C)nc4nn3c2C)cc(C(=O)OC)c1`, the Potency entry was “inactive”.

For `CC(=O)c1ccc(N2CCN(c3nc4c(S(=O)(=O)c5ccccc5)nnn4c4ccc(Cl)cc34)CC2)cc1`, the Potency entry was “inactive”. With `Clc1ccc(C[n+]2cc(-c3ccccc3)n3c2CCC3)cc1`, the Potency is 7.31 µM (active). To `COc1cc2nc(C#Cc3nc4cc(OC)c(OC)cc4[nH]3)[nH]c2cc1OC` belongs “inactive”; to `Cc1cccc(N2CCN(C(=O)c3ccc4c(c3)CCN4S(=O)(=O)c3ccccc3)CC2)c1C`, 23.1 µM (active); to `CCOC(=O)c1c(NC(=O)c2cc(-c3ccc(Cl)cc3)on2)sc2c1CCCC2`, “inactive”. For the compound `Cc1cc(C)c(NC(=O)Cn2c(SCC(=O)NCc3ccccc3)nc3ccccc32)c(C)c1`, the Potency entry is “inactive”.

For `CN(C)c1ccc(/C=C/c2sc3ccccc3[n+]2C)cc1`, the Potency is 6.51 µM (active).

As for `Cc1ccc(N(C)C(=O)C2CCN(S(=O)(=O)c3ccc4c(c3)CCCN4C(=O)C3CCC3)CC2)cc1`, the Potency result was “inactive”. In the case of `CC[n+]1cc(C)ccc1/C=C/c1ccc(N(C)C)cc1`, the Potency was 1.84 µM (active).

Consider `Cc1cc(-c2n[nH]c(=S)n2/N=C/C(Br)=C/c2ccccc2)n[nH]1`, for which the Potency is 5.8 µM (active). Consider `COc1ccc(CN2CCc3nc(Nc4ccccc4)ncc3C2)c(OC)c1OC`, for which the Potency entry was “inactive”.

In the case of `Cc1ccc(F)cc1NC(=O)CCSc1nc(-c2ccco2)cc(C(F)(F)F)n1`, the Potency result is “inactive”. In the case of `CNC(=O)C[C@H]1C(=O)N(c2ccc(OC)cc2)C[C@@H]1Cc1ccccc1`, the Potency entry was “inactive”.

On to `CN(C)S(=O)(=O)N1CCC(Oc2cccc(C(=O)NCCCC3CCCC3)c2)CC1`, for which the Potency is 14.6 µM (active). On to `Cc1ccsc1C1C(C#N)=C(N)OC2=C1C(=O)CC(C)C2` (stereo unspecified), for which the Potency result is “inactive”. In the case of `Cc1c(Cl)cccc1-c1ccc(CNCCCSc2nnnn2C)o1`, the Potency entry was “inactive”. Next, `CC(C)C1N=C2c3ccccc3N=C(SCC(=O)c3ccc(O)c(O)c3)N2C1=O` (stereo unspecified): 23.1 µM (active).

As to `COc1ccccc1CNC(=O)CCCn1c(=O)c2ccccc2n(CC(=O)Nc2ccc(C)cc2Cl)c1=O`, the Potency entry was “inactive”.

Turning to `COc1ccccc1Nc1nc(N)nc(N)c1S(=O)(=O)c1ccccc1`, the Potency result was “inactive”.

`COc1ccccc1/C=N\Nc1cc(C)nc(-n2nc(C)cc2C)n1`: the Potency is 7.31 µM (active). To `COc1ccc2ncc3c(-c4ccc(C)c(C)c4)nn(CC(=O)NC4CCCC4)c3c2c1` belongs “inactive”; to `COc1cccc(C(=O)NCc2ccc3c(c2)CCN3C(=O)c2ccncc2)c1`, “inactive”; to `COc1ccc(CNC(=O)c2ccc3c(c2)nc2n3CCOC2)c(OC)c1`, “inactive”. As to `Cc1cc(N2CCN(c3cccc(C(F)(F)F)c3)CC2)n2nc(-c3ccccc3)nc2n1`, the Potency result was “inactive”. Consider `Clc1ccc(CSc2nncn3c2cc2occc23)cc1`, for which the Potency entry was “inactive”.

On to `CCC1CCCCN1Cc1c(O)ccc2c(=O)c(Oc3ccccc3Cl)c(C(F)(F)F)oc12` (stereo unspecified), for which the Potency result was “inactive”. As for `N#Cc1ccc(-c2cccs2)nc1SCc1ccc(Br)cc1`, the Potency result is “inactive”. With `COc1ccccc1OCc1ccc(C(=O)NC(C)c2ccccc2)o1` (stereo unspecified), the Potency entry is “inactive”. For `COC(=O)c1scc(-c2ccc(C)cc2)c1S(=O)(=O)Nc1cc(Cl)c(OC)cc1OC`, the Potency entry is “inactive”. As to `CN(C)S(=O)(=O)c1ccc(C(=O)N(Cc2cccnc2)c2nc3c(F)cc(F)cc3s2)cc1`, the Potency entry is “inactive”. `Cc1cc(C)c2oc(C(=O)Nc3ccc(S(=O)(=O)N(C)c4ccccc4)cc3)cc(=O)c2c1`: the Potency entry was “inactive”. Consider `CC1(C)CCSC(/C=C/c2ccccc2)=N1`, for which the Potency was 14.6 µM (active). To `CCn1c(=O)c2cc(C(=O)NCCc3ccc(Cl)cc3)sc2c2ccccc21` belongs “inactive”; to `O=C(Nc1cc(Br)ccc1F)c1nc[nH]c1C(=O)NCc1ccccc1`, “inactive”. As to `Cc1cccn2c(=O)c(C(=O)NC(C)c3ccccc3)cnc12` (stereo unspecified), the Potency result was “inactive”. As for `CCn1c2c(c(=O)n3ncc(C(=O)N4CCN(c5ccccc5)CC4)c13)CN(Cc1ccc(OC)cc1)CC2`, the Potency entry was “inactive”. On to `Cc1cc(Cl)ccc1OCC(=O)N(Cc1ccc(N(C)C)cc1)C1CCS(=O)(=O)C1` (stereo unspecified), for which the Potency result is “inactive”. Turning to `O=C(NC1CCCCC1)c1ccc(Cn2c(SCc3ccccc3)nc3cccnc32)cc1`, the Potency result was “inactive”. On to `CCc1ccc(NC(=O)c2cc3c(=O)n(Cc4cccnc4)ccc3nc2C)cc1`, for which the Potency result is “inactive”. As for `CCN(CC)c1ccc(NC(=O)c2ccc(Cl)nc2)cc1`, the Potency is 5.17 µM (active). To `Cn1c(NCc2cccnc2)nc2cc(-c3ccc(F)cc3)sc2c1=O` belongs “inactive”. As for `COc1cc(CCC(=O)N2CCN(c3ccccc3Cl)CC2)cc(OC)c1OC`, the Potency result was “inactive”. As for `O=[N+]([O-])c1ccc(C=Nc2ccc(Cl)cc2Cl)s1`, the Potency was 16.4 µM (active). As for `O=C(Nc1ccccc1Cl)/C(Cl)=C(\Cl)S(=O)c1ccccc1` (stereo unspecified), the Potency was 6.51 µM (active). To `Cc1cccc(-n2c(=O)c3c(c4cc(C)ccc4n3C)n(CC(=O)Nc3ccccc3Cl)c2=O)c1` belongs “inactive”. To `Cc1ccc(CSc2oc(-c3cccs3)nc2S(=O)(=O)c2ccc(C)cc2)cc1` belongs “inactive”; to `CC1CCCCN1Cc1c(O)ccc2c(=O)c(-c3cccc(Cl)c3)c(C(F)(F)F)oc12` (stereo unspecified), “inactive”.

On to `O=C(Cn1c(=O)n(Cc2ccccc2)c(=O)c2sc3ccccc3c21)Nc1ccccc1F`, for which the Potency result is “inactive”.

With `CCc1ccc(C(=O)CC2(O)C(=O)N(CCc3ccccc3)c3ccc(Br)cc32)cc1` (stereo unspecified), the Potency entry was “inactive”.
